In all, about 5,500 compounds went through this assay and about 2,000 (36%) were called active. About 18% were inconclusive and are not listed. Cut-off read from the data, not from the text of the source: active = normalized growth mostly below about 0.91 (no sharp cut-off); inconclusive = no clear call, values can overlap the other calls; inactive = mostly above about 0.92. The list shows a part of the results. Where a SMILES comes first, the peptide text is derived from it.
Experiment: chemical genetic growth profiling, strain panel (AID 1159580);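 note: tested at 20 µM; growth read once vehicle control cultures reached saturation at 30 °C; 1 = growth at the plate median or of vehicle wells; lower values mean less growth of the strain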
Conditions: growth OD

Measured: normalized growth

NCCCCC(N)C(=O)NC(Cc1ccc(O)cc1)C(=O)NC(CCCCN)C(=O)O (stereo not drawn) (H-Lys-Tyr-Lys-OH; configuration not given here)
inactive: S. cerevisiae deletion strains, locus YAL013W, strain DEP1, active compounds read low 1.01 | S. cerevisiae deletion strains, locus YBR021W, strain FUR4, active compounds read low 1 | S. cerevisiae deletion strains, locus YBR229C, strain ROT2, active compounds read low 1.01 | S. cerevisiae deletion strains, locus YCL029C, strain bik1, active compounds read low 0.983 | S. cerevisiae deletion strains, locus YDL035C, strain GPR1, active compounds read low 1.01 | S. cerevisiae deletion strains, locus YDL074C, strain BRE1, active compounds read low 1.06 | S. cerevisiae deletion strains, locus YDL101C, strain DUN1, active compounds read low 1.02 | S. cerevisiae deletion strains, locus YDL134C, strain PPH21, active compounds read low 1.01 | S. cerevisiae deletion strains, locus YDL185W, strain tfp1, active compounds read low 0.971 | S. cerevisiae deletion strains, locus YDL192W, strain arf1, active compounds read low 0.984 | S. cerevisiae deletion strains, locus YDR101C, strain arx1, active compounds read low 1.01 | S. cerevisiae deletion strains, locus YDR150W, strain NUM1, active compounds read low 0.999 | S. cerevisiae deletion strains, locus YDR162C, strain NBP2, active compounds read low 1.04 | S. cerevisiae deletion strains, locus YDR318W, strain mcm21, active compounds read low 0.983 | S. cerevisiae deletion strains, locus YDR388W, active compounds read low 1.01 | S. cerevisiae deletion strains, locus YDR502C, strain sam2, active compounds read low 1 | S. cerevisiae deletion strains, locus YEL061C, strain CIN8, active compounds read low 0.996 | S. cerevisiae deletion strains, locus YER110C, active compounds read low 0.987 | S. cerevisiae deletion strains, locus YER155C, strain BEM2, active compounds read low 0.985 | S. cerevisiae deletion strains, locus YER167W, strain BCK2, active compounds read low 0.995 | S. cerevisiae deletion strains, locus YGL078C, strain dbp3, active compounds read low 0.988 | S. cerevisiae deletion strains, locus YGL086W, strain mad1, active compounds read low 0.963 | S. cerevisiae deletion strains, locus YGL248W, strain PDE1, active compounds read low 1.01 | S. cerevisiae deletion strains, locus YGR078C, strain PAC10, active compounds read low 1.04 | S. cerevisiae deletion strains, locus YGR135W, strain pre9, active compounds read low 0.999 | S. cerevisiae deletion strains, locus YGR229C, strain SMI1, active compounds read low 1.05 | S. cerevisiae deletion strains, locus YGR252W, strain gcn5, active compounds read low 0.958 | S. cerevisiae deletion strains, locus YHR030C, strain SLT2, active compounds read low 0.996 | S. cerevisiae deletion strains, locus YHR079C, strain IRE1 (second series), active compounds read low 1 | S. cerevisiae deletion strains, locus YHR094C, strain hxt1, active compounds read low 0.982 | S. cerevisiae deletion strains, locus YHR129C, strain ARP1, active compounds read low 1.01 | S. cerevisiae deletion strains, locus YHR200W, strain rpn10, active compounds read low 0.984 | S. cerevisiae deletion strains, locus YIL066C, strain RNR3, active compounds read low 1.02 | S. cerevisiae deletion strains, locus YIL073C, strain SPO22, active compounds read low 0.948 | S. cerevisiae deletion strains, locus YIR030C, strain dcg1, active compounds read low 0.995 | S. cerevisiae deletion strains, locus YJL095W, strain BCK1, active compounds read low 1.07 | S. cerevisiae deletion strains, locus YJL134W, strain LCB3, active compounds read low 0.997 | S. cerevisiae deletion strains, locus YJL168C, strain set2, active compounds read low 1.02 | S. cerevisiae deletion strains, locus YJL187C, strain SWE1 (second series), active compounds read low 1.01 | S. cerevisiae deletion strains, locus YJR043C, strain POL32, active compounds read low 0.996 | S. cerevisiae deletion strains, locus YJR075W, strain HOC1, active compounds read low 1.1 | S. cerevisiae deletion strains, locus YKL009W, strain mrt4, active compounds read low 0.958 | S. cerevisiae deletion strains, locus YKL068W, active compounds read low 0.987 | S. cerevisiae deletion strains, locus YKL085W, strain MDH1 (second series), active compounds read low 1.04 | S. cerevisiae deletion strains, locus YKL085W, strain MDH1, active compounds read low 1.04 | S. cerevisiae deletion strains, locus YKL190W, strain CNB1, active compounds read low 1.01 | S. cerevisiae deletion strains, locus YKR001C, strain vps1, active compounds read low 0.979 | S. cerevisiae deletion strains, locus YLR039C, strain RIC1, active compounds read low 1.04 | S. cerevisiae deletion strains, locus YLR058C, strain SHM2, active compounds read low 0.999 | S. cerevisiae deletion strains, locus YLR102C, strain apc9, active compounds read low 1 | S. cerevisiae deletion strains, locus YLR262C, strain YPT6, active compounds read low 1 | S. cerevisiae deletion strains, locus YLR268W, strain sec22, active compounds read low 1.01 | S. cerevisiae deletion strains, locus YLR330W, strain CHS5, active compounds read low 0.987 | S. cerevisiae deletion strains, locus YLR342W, strain FKS1 (second series), active compounds read low 1.01 | S. cerevisiae deletion strains, locus YLR371W, strain rom2, active compounds read low 0.983 | S. cerevisiae deletion strains, locus YLR418C, strain cdc73, active compounds read low 1.04 | S. cerevisiae deletion strains, locus YML016C, strain PPZ1, active compounds read low 1 | S. cerevisiae deletion strains, locus YML032C, strain rad52, active compounds read low 0.976 | S. cerevisiae deletion strains, locus YML124C, strain tub3, active compounds read low 0.99 | S. cerevisiae deletion strains, locus YMR078C, strain ctf18, active compounds read low 0.982 | S. cerevisiae deletion strains, locus YMR223W, strain ubp8, active compounds read low 0.981 | S. cerevisiae deletion strains, locus YMR263W, strain SAP30, active compounds read low 1.05 | S. cerevisiae deletion strains, locus YMR307W, strain GAS1, active compounds read low 1.07 | S. cerevisiae deletion strains, locus YNL067W, strain RPL9B, active compounds read low 1.04 | S. cerevisiae deletion strains, locus YNL128W, strain TEP1, active compounds read low 1.05 | S. cerevisiae deletion strains, locus YNL153C, strain GIM3, active compounds read low 1.05 | S. cerevisiae deletion strains, locus YNL233W, strain BNI4, active compounds read low 1.04 | S. cerevisiae deletion strains, locus YNL250W, strain rad50, active compounds read low 0.981 | S. cerevisiae deletion strains, locus YNL271C, strain bni1, active compounds read low 0.99 | S. cerevisiae deletion strains, locus YNL298W, strain CLA4, active compounds read low 0.987 | S. cerevisiae deletion strains, locus YNL307C, strain MCK1, active compounds read low 0.993 | S. cerevisiae deletion strains, locus YNL322C, strain KRE1, active compounds read low 0.998 | S. cerevisiae deletion strains, locus YNR052C, strain pop2, active compounds read low 0.99 | S. cerevisiae deletion strains, locus YOL006C, strain TOP1, active compounds read low 1.06 | S. cerevisiae deletion strains, locus YOL012C, strain htz1 0.771 | S. cerevisiae deletion strains, locus YOL147C, strain pex11, active compounds read low 0.995 | S. cerevisiae deletion strains, locus YOR061W, strain CKA2, active compounds read low 1.01 | S. cerevisiae deletion strains, locus YOR069W, strain VPS5, active compounds read low 1 | S. cerevisiae deletion strains, locus YOR136W, strain idh2, active compounds read low 0.998 | S. cerevisiae deletion strains, locus YOR144C, strain elg1, active compounds read low 0.989 | S. cerevisiae deletion strains, locus YOR184W, strain ser1, active compounds read low 0.966 | S. cerevisiae deletion strains, locus YOR316C, strain cot1, active compounds read low 0.99 | S. cerevisiae deletion strains, locus YPL055C, strain LGE1, active compounds read low 1.11 | S. cerevisiae deletion strains, locus YPL241C, strain CIN2, active compounds read low 1 | S. cerevisiae deletion strains, locus YPR119W, strain clb2, active compounds read low 0.998 | S. cerevisiae deletion strains, locus YPR141C, strain kar3, active compounds read low 1 | S. cerevisiae deletion strains, locus YPR163C, strain tif3, active compounds read low 0.982 | S. cerevisiae deletion strains, locus YPR167C, strain met16, active compounds read low 0.997 | S. cerevisiae deletion strains, strain wtn01, active compounds read low 1.03 | S. cerevisiae strains, strain wild type, active compounds read low 1.01

From PubChem BioAssay AID1159580 (chemical genetic matrix, 2015)
